# Only some compounds are listed: those with a hit (about 19% of all), similar ones and a draw of the others.
# ELG1 DNA repair = qHTS screen for small molecules that inhibit ELG1-dependent DNA repair in human embryonic kidney (HEK293T) cells expressing luciferase-tagged ELG1 | HEK293T ELG1-luciferase reporter, luminescence, 16 h; DNA damage induced by 5-fluorouridine | Potency, µM (titrated, usually from 46.1 µM), without a hit: at the highest dose activity change, negative = inhibition, hits mostly inhibitors | actives 2.3% (n = 330,000); note: potency is the fitted concentration of half-maximal effect; nearly all actives have a fitted effect of over 55% in size
#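 Step one: seed 2,000 cells per well. Step two: pin-transfer compound or DMSO alongside 5-fluorouridine. Step three: incubate 16 hr, 37 °C, 5% CO2. Step four: add ONE-Glo, wait 30 min, read luminescence.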
# TDP1 inh = qHTS Assay for Inhibitors of Tyrosyl-DNA Phosphodiesterase (TDP1) | Tyrosyl-DNA phosphodiesterase 1 (Homo sapiens), Q9NUW8 | recombinant TDP1, AlphaScreen DNA substrate cleavage | Potency, µM (titrated, usually from 130 µM), for inactives: top-dose activity change, negative = inhibition, hits mostly inhibitors | actives 0.28% (n = 350,000) | AID 485290, 2010; note: potency is the fitted concentration of half-maximal effect; nearly all actives have a fitted effect of over 40% in size
# Target sequence (Q9NUW8 whole entry, looked up): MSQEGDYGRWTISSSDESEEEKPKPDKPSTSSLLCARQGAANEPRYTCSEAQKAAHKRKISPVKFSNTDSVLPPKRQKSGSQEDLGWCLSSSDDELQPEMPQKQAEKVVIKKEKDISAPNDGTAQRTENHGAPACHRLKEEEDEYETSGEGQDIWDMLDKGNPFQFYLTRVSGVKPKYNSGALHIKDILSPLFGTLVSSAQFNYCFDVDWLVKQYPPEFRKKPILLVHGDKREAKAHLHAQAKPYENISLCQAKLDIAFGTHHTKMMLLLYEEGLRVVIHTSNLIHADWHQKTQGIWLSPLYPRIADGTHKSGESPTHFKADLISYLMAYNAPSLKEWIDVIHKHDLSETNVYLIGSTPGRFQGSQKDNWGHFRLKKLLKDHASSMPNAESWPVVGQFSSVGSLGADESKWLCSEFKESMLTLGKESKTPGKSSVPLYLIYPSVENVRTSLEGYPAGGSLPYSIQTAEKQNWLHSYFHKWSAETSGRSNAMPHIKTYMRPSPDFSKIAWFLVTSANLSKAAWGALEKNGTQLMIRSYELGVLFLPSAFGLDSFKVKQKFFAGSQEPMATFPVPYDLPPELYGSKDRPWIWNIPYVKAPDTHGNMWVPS
#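 E. coli-derived human Tdp1, 1 nM final. Cpd preinc 15 min RT; substrate 15 nM final, 5 min RT; AS bead mix 10 ug/ml final, 10 min RT. Signal loss = tyrosine-FITC cleavage. No-enzyme wells = max signal.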
# IL-1B inflam inh = qHTS for Inhibitors of Inflammasome Signaling: IL-1-beta AlphaLISA Primary Screen; AID 743279, 2014; THP-1 LPS/ATP IL-1B secretion, AlphaLISA, 16 h; active compounds read low; activity change, % at 57.5 µM; actives 4.7% (n = 360,000); in the data active = activity change below about -50%; inconclusive = mostly about -30% to -49%
#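 THP-1 cells pretreated 1 hr with compounds (up to 57.5 uM final), then stimulated with LPS (250 ng/mL final) plus ATP (1.25 mM final); secreted IL-1B measured by AlphaLISA after 16 hr, decreased signal indicating inhibition.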
# DT40 TDP1 no CPT = qHTS for Inhibitors of human tyrosyl-DNA phosphodiesterase 1 (TDP1): qHTS in cells in absence of CPT. AID 686978, 2013. Potency, µM (titrated, usually from 46.2 µM), for the others: at the top dose activity change, negative = growth inhibition, actives largely listed as inhibitors. DT40 Tdp1-/- hTDP1 cells, no CPT, ATP luminescence, 48 h. actives 15% (n = 420,000); note: potency is the fitted concentration of half-maximal effect; nearly all actives have a fitted effect of over 55% in size
#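 Seeded 400 DT40-hTDP1 cells/well (vehicle DMSO, no 20 nM CPT); pinned compounds; ≥48 hr at 37 °C; CellTiter-Glo luminescence as viability measure.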
# Giardia killer = Small Molecules that selectively kill Giardia lamblia: qHTS; Giardia lamblia trophozoite viability; activity change, % at 7.66 µM, hits read low; actives 0.15% (n = 340,000); AID 540267, 2011; in the data active = activity change below about -80%; inconclusive = between about -30% and that limit;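 note: parasites exposed to compound for two days anaerobically before the ATP read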
#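 Compounds were tested on trophozoites seeded at 100 cells/well and held 48 hrs at 37 deg C anaerobically. An ATP-based luminescent kit measured the remaining live cells.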
# TDP1 cell CPT = qHTS for Inhibitors of human tyrosyl-DNA phosphodiesterase 1 (TDP1): qHTS in cells in presence of CPT; actives 12% (n = 420,000); chicken DT40 Tdp1-/-;hTDP1 cells + 20 nM CPT, ATP luminescence, 48 h; AID 686979, 2013; Potency, µM (doses to about 46.2 µM), for inactives: top-dose activity change, negative = growth inhibition, usual class: inhibitors; note: potency is the fitted concentration of half-maximal effect; nearly all actives have a fitted effect of over 55% in size
#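 Chicken DT40 Tdp1-/- cells stably complemented with human TDP1 were seeded at 400 cells/well in medium containing 20 nM camptothecin, exposed to pin-transferred compounds, and grown at 37 °C for at least 48 hr. Viability was read as ATP luminescence.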
# * = called active by the depositor; ? = inconclusive; . = no result given; [ ] = remark or other dose. Unless noted, calls come from the whole dose curve; as a rule, active = well fitted curve in the direction sought with a large enough effect; inconclusive = small, poorly fitted or top-dose-only effect, or another doubt; inactive = no such curve, though single readings can be large; an effect the other way counts as inactive or inconclusive. % is set by controls: 0 for no effect and ±100 for the full control effect.
SMILES,ELG1 DNA repair,TDP1 inh,IL-1B inflam inh,DT40 TDP1 no CPT,Giardia killer,TDP1 cell CPT
COc1cccc2cc(C(=O)Nc3ccccc3Cl)/c(=N/NS(=O)(=O)c3ccccc3)oc12,1%,3%,0,13%,-18,-7%
CC(=O)Nc1ccc(CN(C)c2c(C)nc3ccc(C(=O)Nc4ccc(Cl)c(Cl)c4)cn23)cc1,.,.,-53*,?,.,?
O=C(Nc1ccc(F)cc1)C(c1ccncc1)N1CCN(c2cccc(C(F)(F)F)n2)CC1 (stereo not given),.,.,-11,21µM*,.,?
O=C1N[C@@H](c2ccccc2)COC(=O)[C@@H](Cc2ccc(F)cc2)C/C=C\C[C@H]1CC(=O)N(CCO)Cc1ccccc1,?,2%,?,10µM*,4,15µM*
Brc1ccc(C[n+]2ccccc2)cc1,5%,-2%,0,?,-27,?
CC(C)CC(CSc1ccc(Br)cc1)N1CCN(C)CCC1=O (stereo not given),.,8%,.,.,25,.
COc1cccc(OCCn2c(-c3ccc(Cl)cc3)nc3ccccc3c2=O)c1,.,.,.,-2%,.,-9%
CCc1cccc(C)c1NC(=O)CSc1nnc(CCCOc2ccc(Cl)cc2Cl)n1C,?,0%,6,15µM*,19,23µM*
COc1cc(/C=C2\C(=O)ON=C2c2ccc(Cl)cc2)ccc1O,.,.,-95*,23µM*,13,16µM*
COc1cc(-c2nnc3sc(C4CCCCC4)nn23)cc(OC)c1OC,?,6%,-27,23µM*,4,16µM*
COc1ccc(Nc2ncnc3onc(C)c23)c(OC)c1,.,-1%,.,-9%,.,3%
Cc1ccc(OCC(O)CNC2CCCC2)c(C)c1 (stereo not given),10%,.,-8,?,3,-27%
COc1ccc(OC)c(CN2CCCC(C(=O)c3ccccc3SC)C2)c1 (stereo not given),?,0%,-68*,9.2µM*,-16,13µM*
Cc1ccc2oc(=O)n(Cc3ccccc3OC(C)C)c2c1,-5%,-3%,28,15µM*,7,?
CCn1c(COc2ccc(C)cc2)nc2ccccc21,?,3%,-76*,?,-2,?
Cc1ccccc1CN1C(=O)C(O)(CC(=O)c2cccc(Br)c2)c2ccccc21 (stereo not given),.,1%[12.3 µM],.,5.2µM*,.,-81%
Cc1ccc(C2CCN(C(=S)NC(C)(C)C)C2)cc1 (stereo not given),?,0%,-17,?,-2,?
Cc1ccc(C)c(N2CCN(C(=O)c3c4c(nc5ccccc35)C(=O)N(C3CCCCC3)C4)CC2)c1,.,3%,.,18µM*,.,16µM*
CC(C)(C)NC(=O)CSc1nc2cc(S(=O)(=O)N3CCCCC3)ccc2o1,-17%,0%,17,?,-23,?
CCNC(=S)N(CCc1c(C)[nH]c2ccccc12)Cc1cccnc1,-11%,.,22,?,-25,?
C=CCN(c1ccccc1OC)S(=O)(=O)c1cccc(C(=O)OCC(=O)c2c[nH]c3ccccc23)c1,23µM*,1%,-2,23µM*,-6,?
O=C(NCc1ccccc1)C1C(c2ccc3c(c2)OCO3)=Nc2ccccc2N1C(=O)c1ccco1 (stereo not given),.,.,-15,?,.,?
CCc1ccc(C(=O)NNC(=O)[C@H](C)NC(=O)c2ccco2)cc1,16%,0%,9,11%,4,27%
CCN(CC)c1ccc(N)cc1,?,12%,-66*,1.6µM*,-7,1.8µM*
Cc1n(CC(O)COC2CCCCC2)c2ccccc2[n+]1C (stereo not given),?,3%[56.1 µM],11,13µM*,3,?
SMILES,ELG1 DNA repair,TDP1 inh,IL-1B inflam inh,DT40 TDP1 no CPT,Giardia killer,TDP1 cell CPT
CCOc1ccc(CCNC(=O)c2cnc3sc(N4CCC(C)CC4)nn3c2=O)cc1,.,-5%,.,-25%,.,-28%
O=C(COc1ccccc1F)Nc1ccc(S(=O)(=O)Nc2nccs2)cc1,3%,7%,-16,-11%,1,-3%
COc1ccc(F)cc1-c1cc(C(=O)NCc2cccc(Cl)c2)[nH]n1,.,.,-19,-28%,.,?
COc1cccc2c1O/C(=N\O)C(C(=O)Nc1cccc(Br)c1)C2 (stereo not given),13%,.,-3,?,6,-19%
O=C(O)CCN1C(=O)/C(=C\c2ccc(-c3nc4ccccc4s3)o2)SC1=S,?,-3%,19,?,10,?
COC(=O)CN1C(=O)C(O)(CC(=O)c2cccc(Br)c2)c2ccccc21 (stereo not given),15%,-4%,12,?,9,29µM*
O=C1C(=O)N(CCO)C(c2ccc(Br)cc2)/C1=C(\O)c1ccccc1 (stereo not given),-7%,3%,-9,1%,52,-30%
Cc1ccc(-c2nc(-c3cccnc3)sc2CC(=O)Nc2ccc3nc(C)sc3c2)cc1,18µM*,7%,1,?,4,-40%
C=C(C(=O)c1ccccc1)C(C(=C)C(=O)c1ccccc1)c1ccc(OC)cc1,16µM*,-3%,-61*,5.2µM*,-12,10µM*
CN(CC(=O)Nc1ccc(Cl)c(Cl)c1)C(=O)c1ccccc1SCC(=O)N1CCCC1,.,.,-16,23µM*,.,?
COc1cccc(OC)c1NC(=O)Cc1nn(C)c(=O)c2ccccc12,-20%,3%,27,?,18,?
O=C(Cn1nnc(-c2ccc(CN3CCOCC3)cc2)n1)Nc1nc(-c2ccccc2)cs1,?,9%,-20,21µM*,38,?
CN(C)c1ccc(C(=O)/C=C/c2ccccc2)cc1,?,3%,-102*,?,?,21µM*
CC1(C)OC(=O)C2(Cc3cc([N+](=O)[O-])ccc3N3CCCCCC32)C(=O)O1 (stereo not given),.,.,.,-11%,-9,-6%
CCCCc1oc2ccc(NS(C)(=O)=O)cc2c1C(=O)c1ccc(OCCCN(CCCC)CCCC)cc1,.,.,.,6µM*,.,4.7µM*
COc1ccc2c(c1)O[C@@H](c1cccc(C(F)(F)F)c1)[C@H](OC(=O)NS(=O)(=O)c1ccc(C)cc1)C2=O,.,3%,.,.,.,.
